USP2a inh: qHTS Assay for Inhibitors of Ubiquitin-specific Protease USP2a Using CHOP2 as the Reporter | Ubiquitin carboxyl-terminal hydrolase 2 (Homo sapiens), O75604 | Potency, µM (doses to about 38.3 µM), usual class: inhibitors | USP2 core, Ub-CHOP2 coupled fluorogenic reporter, 485/531 | 0.01% of 330,000 active | AID 463254, 2010
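Deubiquitinase activity read as fluorescence (485/531 nm) after Ub-CHOP2 cleavage activates the enterokinase reporter on its substrate; USP2 core 10nM, Ub-CHOP2 and substrate 25nM each, 30min compound preincubation then 60min RT; data normalized to NEM, curves fitted.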
Pin1 inhibitor: qHTS Assay to Find Inhibitors of Pin1; 0.009% of 390,000 active; Pin1 FP peptide displacement, HiFluor488, 10 min; Peptidyl-prolyl cis-trans isomerase NIMA-interacting 1 (Homo sapiens), Q13526; Potency, µM (series often up to 115 µM), most hits filed as inhibitors; active = well fitted inhibition curve with a large enough effect in the polarisation, with a control signal flat, not every such curve was filed as active; inconclusive = small, poorly fitted or top-dose-only effect, or effect the other way, or a change in a side signal; inactive = no such curve, though single readings can be large or run the other way; the % refers to the polarisation
Target sequence (Q13526 whole entry, looked up): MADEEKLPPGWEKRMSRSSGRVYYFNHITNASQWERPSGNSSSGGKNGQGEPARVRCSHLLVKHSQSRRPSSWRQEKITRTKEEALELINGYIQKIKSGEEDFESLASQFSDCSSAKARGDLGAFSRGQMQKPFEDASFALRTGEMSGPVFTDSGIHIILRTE
IL2 activator: qHTS of IL-2 Activators; IL-2 activation reporter assay, cell-based qHTS; stimulated with anti-CD3/CD4/CD28 beads; in transgenic mouse T cells; activation, % (series mostly up to about 46 µM); 0.065% of 360,000 active; in the data active = activation above about 50%; inconclusive = mostly about 30% to 49%
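Unstimulated transgenic mouse T cells, 750 per well, received compound and, after 60 minutes, anti-CD3/anti-CD4 bead plus anti-CD28 stimulation. EGFP and DsRed were quantified after 18 hours.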
ClpP mod: qHTS Assay for Activators of ClpP; ATP-dependent Clp protease proteolytic subunit (Bacillus subtilis (strain 168)), P80244; purified B. subtilis ClpP, FRET peptide cleavage, 20 min; Potency, µM (titrated, usually from 57.5 µM); 1.9% of 340,000 active; AID 651965, 2013; active = well fitted falling curve with a large enough effect; inconclusive = small, poorly fitted or top-dose-only effect; inactive = no such curve, though single readings can be large or run the other way; also: the source files actives as falling curves though it sought activators and does not explain the sign; nearly all actives have a fitted effect of over 65% in size
Target sequence (P80244 whole entry, looked up): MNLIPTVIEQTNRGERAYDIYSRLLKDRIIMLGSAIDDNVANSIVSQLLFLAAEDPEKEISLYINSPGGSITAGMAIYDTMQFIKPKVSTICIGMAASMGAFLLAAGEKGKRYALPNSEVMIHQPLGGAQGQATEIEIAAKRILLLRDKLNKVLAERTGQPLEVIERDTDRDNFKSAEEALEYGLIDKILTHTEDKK
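ClpP 10 microg/mL final, pH 8 Tris/KCl buffer with BSA, glycerol, Tween-20; compound pinned in; FRET-FV substrate; RT 20 min; Ex320/Em430; ΔFRET vs ADEP 5.8 microM, DMSO, no enzyme.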
a7 integrin act: qHTS for Activators of Integrin-Mediated Alleviation for Muscular Dystrophy | AID 624291, 2012 | alpha7betagal myoblasts, beta-gal FDG fluorescence, 48 h | 0.064% of 350,000 active | Potency, µM (highest dose often 38.3 µM), usual class: activators; also: nearly all actives have a fitted effect of over 60% in size
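Alpha7betagal+/- myoblasts (passage 13) were plated 16-24 hr, then exposed to compounds (1:260 dilution of DMSO stock) for 48 hours at 37C. After MPER lysis, β-galactosidase reporter activity was read as FDG fluorescence (ex 480/em 540) after 30 minutes.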
PKM2 act: qHTS Assay for Activators of Human Muscle isoform 2 Pyruvate Kinase | 0.34% of 260,000 active | Pyruvate kinase PKM (Homo sapiens), P14618 | Potency, µM (titrated, usually from 57.5 µM), most hits filed as activators | AID 1631, 2009 | purified PKM2, Kinase-Glo ATP luminescence, activation; response scale: 0% is enzyme alone, no compound; also: nearly all actives have a fitted effect of over 55% in size
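ATP formation by purified human PK-M2, quantified via coupled luciferase luminescence after 1 h at room temperature with 0.1 mM ADP and 0.5 mM PEP final.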
Hits are given with their value; . = inactive; ? = inconclusive; / = no result given; [ ] = another dose, or the depositor's remark. In the library only some 1.9% were active in any assay of this set; here they are far more common. Unless noted, calls follow the shape of the dose curve; as a rule, active = well fitted curve in the direction sought with a large enough effect; inconclusive = small, poorly fitted or top-dose-only effect, or another doubt; inactive = no such curve, though single readings can be large; an effect the other way counts as inactive or inconclusive.

SMILES	USP2a inh	Pin1 inhibitor	IL2 activator	ClpP mod	a7 integrin act	PKM2 act
O=C(c1cc(-c2cccs2)nc2ccccc12)N1CCN(S(=O)(=O)c2ccccc2)CC1	.	.	.	25.1µM	.	?
Cc1ccc(C)c(N(C)S(=O)(=O)c2ccc3[nH]cc(C(=O)NCCN4CCOCC4)c(=O)c3c2)c1	.	.	.	18µM	.	.
COC(=O)c1[nH]c2ccccc2c1NC(=O)C(C)N1CC(C)OC(C)C1 (stereo unspecified)	.	.	.	/	.	.
O=C(O)c1c2c(nc3ccccc13)CCCCC2	.	.	.	.	.	.
Cc1csc2nc3ccccc3c(=O)n12	.	.	.	14µM	.	.
CC(=O)Nc1ccc(NC(=O)c2oc3c(c2C)-c2nn(Cc4ccccc4Cl)cc2CC3)cc1	/	.	/	20µM	/	/
COc1ccccc1NS(=O)(=O)c1cc(NC(=O)c2ccncc2)ccc1N1CCOCC1	.	.	.	25µM	.	.
CCOC(=O)N1CCN(C(=O)Nc2ccc3nccnc3c2)CC1	.	.	.	.	.	.
O=C1C=C(NCC2CCCO2)C2(CCCCC2)O1 (stereo unspecified)	.	.	.	.	.	.
COC(=O)CN1C(=O)[C@@H]2[C@H](C1=O)[C@@H]1CC(C(=O)OC)=C[C@@H](C(=O)OC)C3C1=C(C(=O)[C@@]3(C)NC(=O)c1ccccc1)[C@@H]2C (stereo partly specified)	/	.	/	/	/	/
CN(C)S(=O)(=O)c1cccc(NC(=O)c2cc(-c3cccs3)nc3ccccc23)c1	.	.	.	15.8µM	.	.
Cc1c(NC(=O)CSc2nc(N)cc(N)n2)c(=O)n(-c2ccccc2)n1C	.	.	.	28µM	.	/
CCC(C(=O)NCCCN(CC)CC)n1ncn2c(cc3occc32)c1=O (stereo unspecified)	/	.	/	.	/	/
Oc1cnc2ccccc2c1CN1CCOCC1	.	.	.	20µM	.	.
CCOC(=O)c1cc2c(=O)n3cccc(C)c3nc2n(CC2CCCO2)c1=NC(C)=O (stereo unspecified)	/	.	.	1.3µM	.	/
CCC(=O)Nc1c(C#N)c2nc3ccccc3nc2n1C1CCCCC1	.	?	.	.	.	.
CCC(C)C(NC(=O)OC(C)(C)C)C(=O)NC1COC2CC(n3ccc(=O)[nH]c3=O)OC12 (stereo unspecified)	/	.	/	/	/	/
O=C1OCC2OC(O)C(O)C(O)C2OC(=O)c2cc(O)c(O)c(O)c2-c2c(O)c(O)c3oc(=O)c4c(c(O)c(O)c5oc(=O)c2c3c54)-c2c1cc(O)c(O)c2O (stereo unspecified)	0.5µM	/	/	/	/	.
CCC(=O)N1N=C(c2cccs2)CC1c1ccc(C)cc1 (stereo unspecified)	.	.	.	.	.	/
COc1cc(C(=O)Nc2ccc(-c3nc4cc(C)ccc4o3)c(O)c2)cc(OC)c1OC	.	.	.	28µM	.	.
Cc1ccc(NC(=O)c2cc([N+](=O)[O-])ccc2NCc2cccnc2)cc1Cl	.	.	.	.	.	.
CCOC(=O)c1c(NC(=O)CSc2cn(CCNC(=O)c3c(F)cccc3F)c3ccccc23)sc2c1CCCC2	/	.	/	.	/	/
CN(C)S(=O)(=O)Nc1ccccc1C(N)=O	.	?	.	22µM	.	.
COc1ccc(C(=O)Nc2ncnc3nc[nH]c23)cc1	/	/	/	.	/	/
Cc1ccc(N2C(=O)c3cccc4c(N)ccc(c34)C2=O)c2cccnc12	?	?	317	.	.	.
SMILES	USP2a inh	Pin1 inhibitor	IL2 activator	ClpP mod	a7 integrin act	PKM2 act
COc1cc2nc(N3CCOCC3)nc(NC3CC3)c2cc1OC	/	/	/	.	/	/
COCCn1c(SCC(=O)NNC(=O)c2ccc(OC)c(OC)c2)nc2ccccc2c1=O	.	.	.	/	.	.
CN(C)C(=O)CSc1nc(-c2cccs2)c(-c2cccs2)[nH]1	.	.	.	/	.	.
Cc1nc(NC2CCCCC2)c2nc(-c3ccccc3)n(CCN3CCCC3)c2n1	/	/	/	/	/	.
Cc1ccccc1NC(=O)c1c(NC(=O)c2ccco2)sc2c1CCC(C(C)(C)C)C2 (stereo unspecified)	/	.	/	.	/	/
Brc1ccc(-c2nc3ccccc3s2)s1	.	.	.	28µM	.	.
COc1ccc(NC(=O)C(OC(=O)CNC(=O)c2ccccc2)c2ccccc2)cc1Cl (stereo unspecified)	/	.	/	/	/	/
O=C(COC(=O)C1(c2ccccc2F)CCCC1)NCc1ccc2c(c1)OCO2	.	.	64.7	.	.	.
NS(=O)(=O)c1ccc(NC(=O)COC(=O)C2(c3ccccc3F)CCCC2)cc1	.	?	.	25.1µM	.	.
CCS(=O)(=O)c1ccc2oc(Nc3ccc(C(C)C)cc3)nc2c1	.	.	.	31.6µM	.	.
Nc1c(C(=O)NC2CC2)sc2nc3c(c(-c4ccco4)c12)CC/C3=C/c1ccco1	22.4µM	/	.	.	.	.
CC(CNC(=O)c1ccc(Cn2c(=O)c3cccn3c3cccnc32)cc1)c1ccccc1 (stereo unspecified)	/	.	/	?	/	/
O=C(Nc1ccc(NC(=O)c2cc3ccccc3o2)cc1)c1ccco1	.	.	.	/	.	/
O=C1C=C(NC2CC2)C2(CCCCC2)O1	.	.	.	13µM	.	.
CC(=O)c1cccc(NC(=O)c2ccc(NC(=O)CC3SC(N4CCCCC4)=NC3=O)cc2)c1 (stereo unspecified)	.	.	.	22µM	.	.
O=c1/c(=C/c2ccco2)sc2n1CN(c1ccccc1)CN=2	.	.	.	25µM	.	.
CCC(C(=O)Nc1cc(-c2nc3cccnc3s2)ccc1C)c1ccccc1 (stereo unspecified)	/	.	/	35µM	/	/
Cc1nnc(NC(=O)c2sc3ccccc3c2Cl)s1	.	.	.	.	.	.
CC(CNC(=O)Cn1c(-c2cccs2)cc2ccccc21)c1ccccc1 (stereo unspecified)	/	.	/	16µM	/	/
CC(=O)Nc1sc2c(c1-c1cc3ccccc3[nH]1)CCNC2	/	.	/	/	/	/
CN1C(=O)Cc2cc([S+](=O)([O-])N3CCN([S+](=O)([O-])c4c(F)cccc4F)CC3)ccc21	/	.	/	/	/	/
CN(C)c1ncnc2c1C(c1ccccc1)C(C)(C)O2 (stereo unspecified)	/	.	.	32µM	.	/
CCc1ccc2oc(-c3cc(NC(=O)c4cc(OC)c(OC)c(OC)c4)ccc3O)nc2c1	/	.	/	.	/	/
c1coc(C2Nc3ccccc3-c3nc4ccccc4n32)c1 (stereo unspecified)	.	.	.	2.8µM	.	.
CCCCCCCCCC[n+]1ccc(/C=C/c2c[nH]c3ccccc23)c2ccccc21	/	/	/	.	/	/
CC(NCc1ccccc1)C1COc2ccccc2O1 (stereo unspecified)	.	.	.	.	.	.
NC(=O)c1sc2nc(N3CCOCC3)c3c(c2c1N)CCCC3	.	.	.	16µM	.	.
CC(c1ccc(N(C)C)cc1)c1ccnc2ccccc12 (stereo unspecified)	/	/	/	.	/	/
O=C(Nc1ccccc1F)c1ccc(O)c2ncccc12	.	/	/	/	/	/
